Assay results from PubChem BioAssay (NCI).
Compounds without any hit were thinned out: in the full panel of roughly 83,000, 20% have a hit.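 Step 1: grow cells in 96-well plates. Step 2: add test compound at a single concentration. Step 3: incubate 48 h. Step 4: record percent growth.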 Unmarked numbers belong to inactive results. Activity calls are given as the source filed them. Rule for the calls: active = growth percent below 10; inactive = the rest.

How the values were obtained:
Test in all cases: NCI-60 one-dose screen, 48 h (100 = growth as untreated, 0 = no growth, -100 = all killed)
Details in all cases: 10 µM unless noted
[1] = test system: NCI-H23 lung
[2] = test system: NCI-H226 lung
[3] = test system: NCI-H322M lung
[4] = test system: HOP-62 NSCLC
[5] = test system: NCI-H460 lung
[6] = test system: HOP-92 NSCLC
[7] = test system: NCI-H522 lung
[8] = test system: A549/ATCC NSCLC
[9] = test system: 786-0 renal
[10] = test system: COLO 205 colon

Row | Compound | growth [1] | growth [2] | growth [3] | growth [4] | growth [5] | growth [6] | growth [7] | growth [8] | growth [9] | growth [10]
1 | COc1ncc(-c2ccc3ncnc(Nc4cccc(Cl)c4)c3c2)cc1N(S(C)(=O)=O)S(C)(=O)=O | 71.5% | 64.5% | 17.4% | 79.1% | 62.3% | 7.62% (active) | 52.2% | 47.9% | 79.5% | 77.1%
2 | CN(C)C/C=C/C(=O)Nc1cc2c(Nc3ccc(F)c(Cl)c3F)ncnc2cc1OCCOC(F)F | 26.6% | 25.1% | 1.96% (active) | 20.6% | 36.6% | -53.7% (active) | -25.7% (active) | 21.8% | 0.67% (active) | 20.1%
3 | CNC(C)=O | 95.3% | 95.1% | 92% | 94.4% | 106% | 103% | 89% | 92.1% | 106% | 98.8%
4 | CN(C)CCCNC(=O)C(c1ccccc1)c1ccccc1 | 93.5% | 106% | 102% | 103% | 112% | 98% | 89.9% | 89.9% | 102% | 106%
5 | Cc1oc2nc[nH]c(=O)c2c1C(=O)/C=C/c1ccc(Cl)cc1 | 39.7% | 94% | 45.2% | 6.15% (active) | 21% | -4.23% (active) | 17.5% | 31.7% | 29.7% | 70.8%
6 | Cc1nc2scc(-c3ccccc3)n2c(=O)c1CCO | 99.6% | 99.9% | 103% | 92.5% | 100% | 84.6% | 99.1% | 93.6% | 106% | 108%
7 | COc1cc(CCn2nnc3c(Nc4ccc(N5CCOCC5)cc4)ncnc32)cc(OC)c1 | 95.1% | 90.7% | 111% | 104% | 98.4% | 47.3% | 88.5% | 98.1% | 107% | 94.9%
8 | CCOC(=O)C(Cc1ccccc1)n1c(O)c(C=Nc2ccc(C(=O)OCCN(CC)CC)cc2)sc1=O (stereo not given) | 102% | 96.7% | 94.4% | 103% | 99.3% | 84.2% | 85.7% | 74.4% | 90.8% | 95.5%
9 | Nc1c(C(=O)Nc2cccc(C(F)(F)F)c2)sc2nc3c(cc12)C(O)CCC3 (stereo not given) | 39.5% | 56.3% | 27.2% | 40.7% | 14.5% | 67.2% | 19.3% | 24.7% | 47.4% | 9.16% (active)
10 | CN(C)C/C=C/C(=O)Nc1cc2c(Nc3cccc(Cl)c3F)ncnc2cc1OCCOC(F)F | 60.9% | 40.3% | 7.68% (active) | 39.3% | 67.4% | -29% (active) | -19.2% (active) | 25.2% | 18.5% | 56.7%
11 | O=C(O)Cc1ccc2c(c1)Cc1cccnc1O2 | 98.9% | 91.7% | 109% | 106% | 105% | 112% | 95.7% | 96.1% | 98% | 111%
12 | Nc1c(C(=O)Nc2ccccc2)sc2nc3c(cc12)CCC3 | 87.9% | 85.3% | 101% | 96.4% | 91% | 55.6% | 83.9% | 91.2% | 101% | 108%
13 | COc1cc2oc(-c3cccc(NC(=O)Nc4ccc5c(c4)OCO5)c3)cc(=O)c2c(OC)c1OC | 64.5% | 87.6% | 79.4% | 63.2% | 37.7% | 17.2% | 41.5% | 61% | 65.1% | 75.8%
14 | CC(Br)C(O)c1cc2c(cc1Br)OCO2 (stereo not given) | 100% | 106% | 111% | 102% | 112% | 104% | 99.9% | 103% | 100% | 120%
15 | COc1ccc(Cn2cc(COc3cc(/C=C/C(=O)c4cc(OC)c(OC)c(OC)c4)ccc3OC)nn2)cc1 | 107% | 89.4% | 52.4% | 19.2% | 96.4% | 45% | 41.6% | 60.1% | 81% | 81.9%
16 | COc1ccc2c(c1)NC(=O)CN2c1nc(C)nc2ccccc12 | 20.4% | 65.8% | 42.8% | 29.2% | 2.28% (active) | -5.74% (active) | -21.1% (active) | 21.3% | 19.8% | -35% (active)
17 | COc1ccc(/C=C/C(=O)c2ccc(B(O)O)cc2)cc1O | 88% | 92.5% | 96.3% | 89.8% | 73.2% | 52.4% | 85.6% | 66.3% | 84.9% | 101%
18 | Cc1cc(C)c2c(=O)[nH]c(SCC(=O)Nc3cccc(S(=O)(=O)N(C)C)c3)nc2n1 | 104% | 91.9% | 122% | 97.8% | 107% | 88.3% | 96.3% | 95% | 93.2% | 90.9%
19 | Cc1cc2c(c(=O)o1)C(c1ccc(OC(=O)N3CCOCC3)cc1)C(C#N)=C(N)O2 (stereo not given) | 97.4% | 104% | 93.1% | 89.6% | 107% | 113% | 98.9% | 100% | 99.2% | 118%
20 | CCN1C(=S)N(CC)C2Nn3c(s/c(=C4\C(=O)N(C)c5ccccc54)c3=O)=NC21 (stereo not given) | 44.9% | 88.6% | 73.1% | 52.3% | 29% | 76.1% | 32.3% | 50.3% | 56.2% | 30.8%
21 | C=C1C(=O)O[C@H]2[C@H]1CC/C(Cn1cc(-c3ccccc3C(F)(F)F)nn1)=C\CC[C@@]1(C)O[C@@H]21 | 7.85% (active) | -45.6% (active) | 81.6% | 37.3% | 49.1% | -70.4% (active) | -82.5% (active) | 42.9% | -81.2% (active) | -78.8% (active)
22 | c1cc(-c2ccc3c(c2)OCO3)n2nccc2n1 | 104% | 83% | 99.3% | 108% | 101% | 83.9% | 89.7% | 99.2% | 101% | 113%
23 | O=[N+]([O-])c1ccc(S(=O)(=O)N2CCN(c3ccnc4cc(Cl)ccc34)CC2)c([N+](=O)[O-])c1 | 97.2% | 83.7% | 107% | 96.4% | 99.2% | 82.1% | 46.1% | 99.2% | 80.8% | 91.4%
24 | Clc1ccc(-c2nc(-c3ccco3)cn3ccnc23)cc1 | 61% | 46.3% | 11.4% | 31.4% | 14.5% | 34.7% | 61.5% | -1.62% (active) | -41.1% (active) | 75%
25 | O=c1[nH]c(-c2cn(-c3ccc(Cl)cc3)nn2)nc2ccccc12 | 77.6% | 65.5% | 52.4% | 52.5% | 74.7% | 62.9% | 67.8% | 61.2% | 31.9% | 99.2%
